From PubChem BioAssay AID1259421 (Broad Institute, 2018)
Several values for one entry are separate records, joined by “and”; a condition that tells them apart may be missing. Identical values can stand only once. Screen size: about 6,400 compounds; about 610 (9.5%) were called active. Cut-off read from the data, not from the text of the source: active = activity change below about -70%; inconclusive = no clear call, values can overlap the other calls; inactive = above that. The sample as a whole holds a higher share of actives than the screen did. More than one record can exist for a structure, and the calls need not agree.

Test: Toxoplasma gondii ME49Luc growth in HeLa cells, luciferase, no IFN-y, primary screen (AID 1259421)
Details: T. gondii ME49Luc in HeLa, 72 h, stronger effect = lower value, concentration not given here
With `CCC(CO)(C(=O)OC1CC2CCC(C1)[N+]2(C)C)c1ccccc1` (stereo not given) the activity change, negative = inhibition was 0.204% (inactive).
With `Cc1cc(OC(=O)N2CCCCC2)c(C(C)C)cc1[N+](C)(C)C` the activity change, negative = inhibition was -5.32% (inactive).
In the case of `C[C@]12CC[C@H](O)C[C@H]1CC[C@@H]1[C@@H]2CC[C@]2(C)[C@@H](c3ccc(=O)oc3)C[C@H]3OC132` (stereo not given in full), the activity change, negative = inhibition is reported as -78.4% (active).
With `CC(N)Cc1c[nH]c2ccc(OCc3cccs3)cc12` (stereo not given) the activity change, negative = inhibition was 1.64% (inactive) and -1.85% (inactive).
For `C[C@@H]1C[C@@H]([C@H](O)CC2CC(=O)NC(=O)C2)C(=O)[C@@H](C)C1`, the activity change, negative = inhibition was -81.3% (active) and -84.7% (active).
With `CC(=O)O[C@@H]1CC2C(C)(C)C(=O)C=C[C@]2(C)C2CC[C@]3(C)C(=CC(=O)O[C@H]3c3ccoc3)[C@@]21C` (stereo not given in full) the activity change, negative = inhibition was -83.5% (active).
In the case of `C[C@@]1(CO)[C@H](O)CC[C@@]2(C)[C@H]1CC[C@H]1C[C@@H]3C[C@@]12CC[C@]3(O)CO`, the activity change, negative = inhibition is reported as -87.7% (active).
With `CCC1C(C)=NN=C(c2ccc(OC)c(OC)c2)c2cc(OC)c(OC)cc21` (stereo not given) the activity change, negative = inhibition was 6.78% (inactive).
For `CC(=O)[C@H]1CC[C@H]2[C@@H]3CC[C@H]4C[C@H](O)CC[C@]4(C)[C@H]3C(=O)C[C@]12C`, the activity change, negative = inhibition was 12.1% (inactive).
With `COC1(C[S@@](=O)c2ccccc2)CCN(CCc2c[nH]c3ccc(F)cc23)CC1` the activity change, negative = inhibition was 22.1% (inactive).
With `CC(C)(C)c1cc(C=C(C#N)C#N)cc(C(C)(C)C)c1O` the activity change, negative = inhibition was -90.8% (active) and -88.7% (active).
For `N[C@]1(C(=O)O)CC[C@@H](C(=O)O)C1` (racemic), the activity change, negative = inhibition was 3.76% (inactive).
In the case of `CO[C@H]1[C@H](O)[C@@H](O[C@H]2CC[C@]3(C=O)C4CC[C@]5(C)[C@@H](C6=CC(=O)OC6)CC[C@]5(O)C4CC[C@@H]3C2)O[C@@H](C)[C@@H]1O` (stereo not given in full), the activity change, negative = inhibition is reported as -88% (active).
In the case of `N#CC(O[C@@H]1O[C@H](CO[C@@H]2O[C@H](CO)[C@@H](O)[C@H](O)[C@H]2O)[C@@H](O)[C@H](O)[C@H]1O)c1ccccc1` (stereo not given in full), the activity change, negative = inhibition is reported as 19% (inactive).
In the case of `C[C@@H]([C@H](O)c1ccccc1)N(C)C`, the activity change, negative = inhibition is reported as -0.751% (inactive) and -3.37% (inactive).
For `CCCCC1(C2CCCC2)Cc2cc(OCCCC(=O)O)c(Cl)c(Cl)c2C1=O` (stereo not given), the activity change, negative = inhibition was -6.67% (inactive).
With `C[C@]12CC[C@H](O)C[C@H]1CC[C@@H]1[C@@H]2CC[C@]2(C)[C@@H](C3=CC(=O)OC3)CC[C@]12O` the activity change, negative = inhibition was -86.6% (active).
For `CN1CCC2(c3cccc(O)c3)Cc3nc4ccccc4cc3CC2C1` (stereo not given), the activity change, negative = inhibition was -1.33% (inactive).
For `O=C(O)C(Cl)Cl`, the activity change, negative = inhibition was 30.7% (inactive).
With `O=[N+]([O-])NC1=NCCN1Cc1ccc(Cl)nc1` the activity change, negative = inhibition was 8.16% (inactive).
For `O=C1NC(=O)c2c1c1c3ccccc3n3c1c1c2c2ccccc2n1C1CCC3O1`, the activity change, negative = inhibition was -71.9% (active).
In the case of `Cc1cccc(Cc2cnc[nH]2)c1C`, the activity change, negative = inhibition is reported as 32.1% (inactive).
In the case of `CCN1C[C@]2(OC(=O)c3ccccc3NC(C)=O)CCC(OC)[C@]34C1[C@H](CC23)[C@@]1(O)CC(OC)[C@H]2CC4C1(O)[C@H]2OC` (stereo not given in full), the activity change, negative = inhibition is reported as -6.02% (inactive).
For `CC[C@@]1(O)C(=O)OCc2c1cc1n(c2=O)Cc2cc3ccccc3nc2-1`, the activity change, negative = inhibition was -82.2% (active) and -91.4% (active).
With `C[C@]12CCC3[C@@H](CC[C@@]45O[C@@H]4C(=O)C(C#N)C[C@]35C)C1CC[C@@H]2O` (stereo not given in full) the activity change, negative = inhibition was -74.3% (active).
For `CCOC(=O)c1ncc2[nH]c3ccc(OCc4ccccc4)cc3c2c1COC`, the activity change, negative = inhibition was -0.724% (inactive) and 16.8% (inactive).
For `N#Cc1nn(-c2c(Cl)cc(C(F)(F)F)cc2Cl)c(N)c1S(=O)C(F)(F)F` (stereo not given), the activity change, negative = inhibition was 13.6% (inactive) and 5.34% (inactive).
With `CC(Cc1ccc(O)cc1)NCC(O)c1cc(O)cc(O)c1` (stereo not given) the activity change, negative = inhibition was -70.6% (active) and 10.9% (inactive).
In the case of `COC[C@@H](NC(C)=O)C(=O)NCc1ccccc1`, the activity change, negative = inhibition is reported as -51% (inactive).
For `COC1=CC(=O)OC(/C=C/c2ccccc2)C1` (stereo not given), the activity change, negative = inhibition was 9.89% (inactive).
With `O=C1NC(=O)c2c1c1c3ccccc3[nH]c1c1[nH]c3ccccc3c21` the activity change, negative = inhibition was -28.7% (inactive) and -11.9% (inactive).
In the case of `COc1cc([C@@H]2c3cc4c(cc3[C@@H](O)C3COC(=O)C32)OCO4)cc(OC)c1O` (stereo not given in full), the activity change, negative = inhibition is reported as -8.26% (inactive).
For `COC(=O)C[C@@](O)(CCC(C)(C)O)C(=O)O[C@@H]1C(OC)=C[C@]23CCCN2CCc2cc4c(cc2[C@@H]13)OCO4`, the activity change, negative = inhibition was -83.3% (active).
For `C[C@H]1OC(O[C@H]2[C@@H](O)CC(O[C@H]3[C@@H](O)C[C@H](O[C@H]4CC[C@]5(C)C6CC[C@]7(C)[C@@H](C8=CC(=O)OC8)[C@@H](O)C[C@]7(O)[C@@H]6CC[C@@H]5C4)O[C@@H]3C)O[C@@H]2C)C[C@H](O)C1O` (stereo not given in full), the activity change, negative = inhibition was -71.3% (active).
For `O=C(O)CCCCCCNC1c2ccccc2CCc2ccccc21`, the activity change, negative = inhibition was 30.7% (inactive).
With `CN1CCc2cc(Cl)c(O)cc2[C@H]2c3ccccc3CC[C@@H]21` the activity change, negative = inhibition was -4.73% (inactive).
For `Cc1nnc2ccc(-c3cccc(C(F)(F)F)c3)nn12`, the activity change, negative = inhibition was -56.7% (inactive) and -76.7% (active).
With `O=C1CCC[C@@H]2[C@@H]3CCCN4CCC[C@H](CN12)[C@@H]34` the activity change, negative = inhibition was 15.2% (inactive).
In the case of `C#C[C@]1(O)C=C[C@H]2[C@@H]3CCC4=CC(=O)CC[C@@H]4[C@H]3CC[C@@]21CC`, the activity change, negative = inhibition is reported as -40.4% (inactive).
With `O=C(N[C@H]1CN2CCC1CC2)c1ccc(Cl)cc1` the activity change, negative = inhibition was 10.2% (inactive) and 9.22% (inactive).
For `Oc1ccc2c3c1OC1c4c(c5ccccc5n4Cc4ccccc4)CC4(O)C(C2)N(CC2CC2)CCC314` (stereo not given), the activity change, negative = inhibition was -1.02% (inactive).
In the case of `C[N@@+]1(CC2CC2)CC[C@]23c4c5ccc(O)c4O[C@H]2C(=O)CC[C@]3(O)[C@H]1C5`, the activity change, negative = inhibition is reported as -5.91% (inactive).
In the case of `Cc1ccc(C[N+](C)(C)C)o1`, the activity change, negative = inhibition is reported as 0.893% (inactive) and 9.89% (inactive).
In the case of `CCOC(=O)c1ncn2c1C1CCCN1C(=O)c1cc(OC)ccc1-2` (stereo not given), the activity change, negative = inhibition is reported as 4.31% (inactive).
For `CC(=O)N(C)c1cccc(-c2ccnc3c(C(=O)c4cccs4)cnn23)c1`, the activity change, negative = inhibition was 42.5% (inactive).
With `NC[C@H](CC(=O)O)c1ccc(Cl)cc1` the activity change, negative = inhibition was 3.97% (inactive).
With `C[C@@H]1CC[C@@]2(OC1)O[C@H]1C[C@H]3[C@@H]4CC=C5C[C@H](O[C@@H]6O[C@@H](CO)[C@@H](O[C@@H]7O[C@@H](C)[C@H](O)[C@@H](O)[C@@H]7O)[C@H](O)[C@H]6O[C@@H]6O[C@@H](C)[C@H](O)[C@@H](O)[C@H]6O)CC[C@]5(C)[C@@H]4CC[C@]3(C)[C@@H]1[C@H]2C` the activity change, negative = inhibition was -18.3% (inactive).
With `Cc1nccc2c1[nH]c1ccccc12` the activity change, negative = inhibition was 1.21% (inactive).
In the case of `Cc1ncc(CNC(=O)N(CCCl)[NH2+][O-])c(N)n1`, the activity change, negative = inhibition is reported as 18.6% (inactive).
For `CC(=O)O[C@H]1C[C@@H](OC(C)=O)C(C)(C)C2C[C@@H](OC(C)=O)[C@]3(C)C(CC[C@@]4(C)[C@H](c5ccoc5)C(=O)[C@H]5O[C@]543)[C@]21C` (stereo not given in full), the activity change, negative = inhibition was 11.1% (inactive).
With `CN1C(=O)[C@@H](NC(=O)c2cc3ccccc3[nH]2)N=C(c2ccccc2)c2ccccc21` the activity change, negative = inhibition was -59.5% (inactive).
For `CCCC1CC2=CC(=O)CCC2(C)C2CCC3(C)C(CCC3(O)CCC(=O)O)C12` (stereo not given), the activity change, negative = inhibition was 13% (inactive).
In the case of `C/C(=C/C=C/[C@@H](C)C(=O)O)[C@H]1CN[C@H](C(=O)O)[C@H]1CC(=O)O`, the activity change, negative = inhibition is reported as 4.56% (inactive).
In the case of `C/C(=C\c1csc(C)n1)[C@@H]1C[C@@H]2O[C@@H]2CCC[C@H](C)[C@H](O)[C@@H](C)C(=O)C(C)(C)[C@@H](O)CC(=O)O1`, the activity change, negative = inhibition is reported as -69.4% (inactive).
In the case of `COc1ccc2c(c1)[C@]13CCCC[C@H]1[C@H](C2)N(C)CC3`, the activity change, negative = inhibition is reported as 16.4% (inactive).
With `C[C@@H]1CN(Cc2ccc(F)cc2)CCN1C(=O)COc1ccc(Cl)cc1NC(N)=O` the activity change, negative = inhibition was -3.05% (inactive).
For `O=C(O[C@H]1CN2CCC1CC2)N(Cc1cc(F)c(F)c(F)c1)c1cccc(F)c1`, the activity change, negative = inhibition was 16.6% (inactive).
In the case of `Cl/C=C\C[N+]12CN3CN(CN(C3)C1)C2`, the activity change, negative = inhibition is reported as 5.98% (inactive).
In the case of `N#CC(C#N)=NNc1ccc(OC(F)(F)F)cc1`, the activity change, negative = inhibition is reported as 20% (inactive).
With `C=CCN1CC[C@]23c4c5ccc(O)c4OC2C(=O)CC[C@@]3(O)[C@H]1C5` (stereo not given in full) the activity change, negative = inhibition was 4.78% (inactive).
For `CCN(CC)CCOC1CCC2(C)C(=CCC3C4CCC(=O)C4(C)CCC32)C1` (stereo not given), the activity change, negative = inhibition was -5.47% (inactive).
With `O=C1NCN(c2ccccc2)C12CCN(CC1COc3ccccc3O1)CC2` (stereo not given) the activity change, negative = inhibition was -3.91% (inactive) and 4.3% (inactive).
In the case of `CN(C)[C@@H]1C(=O)C(C(N)=O)C(=O)[C@@]2(O)C(=O)C3C(=O)c4c(O)cccc4[C@](C)(O)[C@H]3C[C@@H]12` (stereo not given in full), the activity change, negative = inhibition is reported as 4.49% (inactive).
For `CCC(Oc1ccc(Cl)cc1)C(=O)OC1CC2CCC(C1)N2C` (stereo not given), the activity change, negative = inhibition was -2.85% (inactive) and -12.4% (inactive).
With `COc1ccc2c(c1)CN(C)CC2c1ccc(Cl)c(Cl)c1` (stereo not given) the activity change, negative = inhibition was 5.02% (inactive).
With `c1ccc2c(c1)sc1ccccc12` the activity change, negative = inhibition was -5.87% (inactive).
With `CN(C)[C@@H]1C(=O)C(C(N)=O)C(=O)[C@@]2(O)C(=O)C3C(=O)c4c(O)cccc4[C@@](C)(O)C3[C@H](O)C12` (stereo not given in full) the activity change, negative = inhibition was -0.0524% (inactive).
For `CCCN1CCO[C@H]2c3cc(O)ccc3OC[C@@H]21`, the activity change, negative = inhibition was -9.29% (inactive).
With `CS(=O)(=O)Nc1ccc(Cc2noc(-c3ccc4[nH]cc(CCN)c4c3)n2)cc1` the activity change, negative = inhibition was 0.294% (inactive).
In the case of `COc1ccc(C(=O)O)cc1OC`, the activity change, negative = inhibition is reported as 8.1% (inactive).
With `O=C(CCCN1CCC2(CC1)C(=O)NCN2c1ccccc1)c1ccc(F)cc1` the activity change, negative = inhibition was 2.21% (inactive) and -33.3% (inactive).
For `CC(C)(C)NC[C@H](O)COc1cccc2[nH]c(C#N)cc12`, the activity change, negative = inhibition was 0.543% (inactive).
In the case of `C=CC[C@]1(O)CCC2C3CCC4=CC(=O)CCC4=C3C=C[C@@]21C` (stereo not given in full), the activity change, negative = inhibition is reported as 11.2% (inactive).
For `CCN1CCN(C(=O)Cc2ccc(Nc3ncc(F)c(Nc4ccc(C(=O)Nc5ccccc5Cl)cc4)n3)cc2)CC1`, the activity change, negative = inhibition was -83.3% (active).
With `CNc1ccccc1C(=O)O` the activity change, negative = inhibition was -1.44% (inactive).
With `C[C@]12CC[C@H](O)C[C@H]1CC[C@@H]1[C@@H]2CC[C@]2(C)[C@@](O)(c3ccoc3)CC[C@]12O` the activity change, negative = inhibition was 2.9% (inactive).
In the case of `C[C@]12CCC(=O)C=C1CC[C@@H]1[C@@H]2C(=O)C[C@]2(C)C(=O)CC[C@@H]12`, the activity change, negative = inhibition is reported as 8.66% (inactive).
With `CC12CCC3C(CCC4C(=O)C(=O)CCC43C)C1CCC2=O` (stereo not given) the activity change, negative = inhibition was 21.2% (inactive).
With `C[C@]12CC[C@@H]3c4ccc(OC(=O)N(CCCl)CCCl)cc4CC[C@H]3[C@@H]1CC[C@@H]2OP(=O)(O)O` the activity change, negative = inhibition was 10.9% (inactive).
In the case of `COC(=O)NC(=S)Nc1ccccc1NC(=S)NC(=O)OC`, the activity change, negative = inhibition is reported as 8.42% (inactive) and 11.6% (inactive).
